Measurements published in PubChem BioAssay (NCI).
Several values for one entry are separate records, joined by “and”; a condition that tells them apart may be missing. Identical values can stand only once. This is part of a sample that, as a whole, favours compounds with a hit. Of some 83,000 tested, about 20% had one in any assay.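 Assay: single dose, 48 h. Readout: percent growth (0 = no net growth; negative = cell death). Active: <10.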 Unmarked numbers belong to inactive results. Activity calls are given as the source filed them.

System: MDA-MB-468 breast
Test: NCI-60 one-dose screen, 48 h (100 = growth as untreated, 0 = no growth, -100 = all killed)
Conditions: 10 µM unless noted

| Structure (SMILES) | growth |
| --- | --- |
| C=C1CC[C@@H]2[C@](C)(COC(C)=O)[C@H](OC(C)=O)CC[C@@]2(C)[C@@H]1CC(NCc1ccccc1)C1=CCOC1=O (stereo not given in full) | 22.9% |
| CC(C)(C)c1ccc(S(=O)(=O)O)s1 | 109% |
| Cc1cnc(N)s1 | 102% |
| O=C1NC(=S)NC(=O)C1=Cc1cn(Cc2cn(Cc3cccc4ccccc34)nn2)c2ccccc12 | 94.9% |
| Nc1c(-c2nc3ccc(Br)cc3c(=O)[nH]2)nnn1-c1ccccc1 | 65.6% |
| O=C(NNc1nc2cc(F)cc(F)c2n2cccc12)c1cccnn1 | -21% (active) |
| NC(=O)Nc1cc(-c2cccc(F)c2)sc1C(=O)N[C@H]1CCCNC1 | -60.5% (active) |
| CCN1CCN(CCNc2nccc(-c3c(-c4cccc(OC)c4)nc4occn34)n2)S1(=O)=O | 100% |
| COc1ccc(Cl)c(Nc2nc3ccccc3nc2NS(=O)(=O)c2cccc(NC(=O)C(C)(C)N)c2)c1 | 21.5% |
| COc1ccc2c(c1)C/C(=C\c1cc(-c3cc(OC)c(OC)c(OC)c3)n[nH]1)C2=O | 68.8% |
| C/C(=N\NC(=S)Nc1ccccc1)c1ccccn1 | -10.2% (active) |
| NC1CCC(Nc2nc(NCc3ccc(-c4ccco4)nc3)c3ncn(C4CCCC4)c3n2)CC1 (stereo not given) | -54.3% (active) |
| COc1cc(NC(=O)Nc2cnc(Nc3ccc(N4CCOCC4)cc3)nc2Oc2cccc(OC)c2)cc(OC)c1 | 29.9% |
| Cc1cc(C)c2c(NC(=O)Nc3ccc(Cl)c(Cl)c3)n[nH]c2n1 | 109% |
| Cc1nc(NC(=O)NC2CCCCC2)sc1C(=O)NN | 97.3% |
| COc1ccc(C(=O)c2cc3c(OC)c(OC)c(OC)cc3[nH]2)cc1 | 20.6% |
| C[C@]12CCC(=O)C[C@H]1CC[C@@H]1[C@@H]2CC[C@@]2(C)[C@H]1CC[C@]2(O)C(=O)CO | 99.8% |
| Cc1ccc(NCCNCC(O)CO)c2c(=O)c3ccccc3sc12 (stereo not given) | -46.4% (active) |
| O=[N+]([O-])c1ccc(OCCCOc2ccccc2)cc1 | 104% |
| COc1cc(/C=C/C(=O)CC(=O)/C=C/c2cc(Br)c(OC)c(OC)c2)cc(Br)c1OC | 97.2% |

| Structure (SMILES) | growth |
| --- | --- |
| c1ccc([I+]c2ccccc2)cc1 | 15.2% |
| O=C(Nc1cccnc1Nc1ccc(Cl)cc1)c1cn(Cc2cccc(Oc3ccccc3)c2)nn1 | 63.3% |
| C=CCC(OC(C)=O)c1ccc(C(C)C)cc1 (stereo not given) | 105% |
| CC(=O)ON1CCCC(P(=O)(OCCSC(=O)C(C)(C)C)OCCSC(=O)C(C)(C)C)C1=O (stereo not given) | 32% |
| Cc1ccc2c(c1)c1nc3cc(C)c(C)cc3nc1n2CCN(C)C | -2.86% (active) |
| c1ccc2c3c([nH]c2c1)C(c1ccc(C2NCCc4c2[nH]c2ccccc42)cc1)NCC3 (stereo not given) | -83.2% (active) |
| Fc1ccc(Oc2ccc(Nc3ncnc4onc(-c5ccccc5)c34)cc2)cc1 | 101% |
| O=C1Cc2c(sc3c(F)cccc23)C(c2ccccc2[N+](=O)[O-])N1 (stereo not given) | 86.9% |
| COc1cc(CC(=O)n2ncc3ccc(N)cc32)cc(OC)c1OC | 94.8% |
| CN1CCN(Cc2occc(=O)c2O)CCN(C)CCN(Cc2occc(=O)c2O)CC1 | 111% and 87.9% |
| CCN(CC)CCCNc1cc(OC)cc2nc3cc(Cl)ccc3nc12 | 11% |
| COc1ccc2c(c1)/C(=C1/S/C(=N/c3nnc(C)s3)NC1=O)C(=O)N2Cc1ccc(Br)cc1 | 25.8% |
| CN(C)c1nc(-c2ccco2)n2nc(-c3ccc(Cl)cc3)cc2n1 | 78.3% |
| CCOC(=O)c1c(C(F)(F)F)n([O-])c2ccc(OC)cc2[n+]1=O | -22.2% (active) |
| CC(C)c1ccc(COCc2cc(CN3CCCC3)c(O)c3ncccc23)cc1 | -21.1% (active) |
| COc1ccc2nc(-c3ccc(-c4noc(-c5ccc(Cl)cc5)n4)cc3)[nH]c2c1 | 37.5% |
| O=C1C=CC2(NN=C(c3ccccc3)N2c2ccccc2)c2cccc(O)c21 (stereo not given) | 36.2% |
| O=C1NC(=O)/C(=C\c2ccco2)S1 | 108% |
| c1ccc(C2=Nc3ccccc3SC2)cc1 | 122% |
| COc1ccc(C2CC(c3cc(Cl)c(C)cc3OC)=NN2c2ccc(S(N)(=O)=O)cc2)cc1OC (stereo not given) | 94.6% |
